Among the test systems are DU-145 prostate; K-562 leukemia; MALME-3M melanoma; MDA-MB-231 breast; RXF 393 renal; SF-268 CNS; SF-295 CNS; SF-539 CNS; UACC-257 melanoma; M14 melanoma; HCT-15 colon; HT29 colon; SNB-75 CNS; SNB-19 CNS; U251 CNS; PC-3 prostate; SK-MEL-5 melanoma; UACC-62 melanoma; LOX IMVI melanoma; SK-MEL-28 melanoma.
Common to all, as to experiment: NCI-60 one-dose screen, 48 h (100 = growth as untreated, 0 = no growth, -100 = all killed)
Holding throughout (conditions): 10 µM unless noted

The panel holds about 83,000 compounds, 20% with a hit somewhere; the sample as a whole holds those more often.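 Activity criterion: percent growth below 10, measured after cells in 96-well plates were exposed to a single compound concentration for 48 hours.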 Unmarked numbers belong to inactive results. Active and inactive are the calls of the source.

As for `CCCNCC(=O)Nc1ccc(C(=O)OC(C)(C)CC)cc1`, the growth with DU-145 prostate is 101%; in the experiment with K-562 leukemia it was 101%; in the experiment with MALME-3M melanoma, 90.9%; with MDA-MB-231 breast it was 102%; in the experiment on RXF 393 renal, 116%; in the experiment with SF-268 CNS, 99%. Also, the growth in the experiment on SF-295 CNS is 103%; in the experiment on SF-539 CNS it was 108%; in the experiment on UACC-257 melanoma, 105%; in the experiment on M14 melanoma, 96.8%; in the experiment on HCT-15 colon, 106%; in the experiment on HT29 colon, 79.4%. For the same compound, the growth with SNB-75 CNS is 104%; in the experiment with SNB-19 CNS, 99.7%; in the experiment with U251 CNS, 100%; in the experiment on PC-3 prostate it was 75.8%; with SK-MEL-5 melanoma, 98.2%; with UACC-62 melanoma, 96.3%. Moreover, the growth in the experiment on LOX IMVI melanoma was 100%; in the experiment on SK-MEL-28 melanoma it was 112%.

For the compound `CCn1c(Sc2nnc(NC(=O)CCN3CCCC3)s2)nc2c1c(=O)n(C)c(=O)n2C`, the growth is 104% in the experiment with DU-145 prostate; 102% in the experiment with K-562 leukemia; 107% in the experiment on MALME-3M melanoma; 103% in the experiment with MDA-MB-231 breast; 110% in the experiment with RXF 393 renal; 102% in the experiment on SF-268 CNS. Also, the growth was 107% in the experiment on SF-295 CNS; 98.4% in the experiment with SF-539 CNS; 102% in the experiment on UACC-257 melanoma; 107% in the experiment on M14 melanoma; 104% in the experiment with HCT-15 colon; 107% with HT29 colon. The growth with SNB-75 CNS was 97.8%; with SNB-19 CNS it was 104%; in the experiment on U251 CNS, 95.3%; in the experiment on PC-3 prostate, 103%; in the experiment on SK-MEL-5 melanoma it was 104%; in the experiment with UACC-62 melanoma it was 101%. In addition, the growth in the experiment on LOX IMVI melanoma was 99.9%; in the experiment on SK-MEL-28 melanoma, 111%.

As to `COc1cccc(-c2nc3sccn3c2-c2ccnc(NCCNS(=O)(=O)c3c(Cl)cccc3Cl)c2)c1`, the growth was 63% in the experiment with DU-145 prostate; 29.3% in the experiment on K-562 leukemia; 77.8% in the experiment on MALME-3M melanoma; 76.7% in the experiment with MDA-MB-231 breast; 69.9% in the experiment on RXF 393 renal; 26.1% in the experiment on SF-268 CNS. The growth is 60.7% in the experiment with SF-295 CNS; 85.9% in the experiment on SF-539 CNS; 85.1% in the experiment on UACC-257 melanoma; 57.7% in the experiment with M14 melanoma; 47.3% in the experiment with HCT-15 colon; 47.3% in the experiment with HT29 colon. Moreover, the growth in the experiment with SNB-75 CNS was 42.8%; in the experiment on SNB-19 CNS, 77%; in the experiment on U251 CNS, 70.1%; in the experiment with PC-3 prostate it was 41.2%; in the experiment on SK-MEL-5 melanoma, 26%; in the experiment with UACC-62 melanoma it was 28.6%. Besides, the growth is 58.6% in the experiment with LOX IMVI melanoma and 90.4% in the experiment on SK-MEL-28 melanoma.

For `Cc1nn(Cc2ccccc2)cc1C(=O)Nc1sc2c(c1C(N)=O)CCC(=O)C2`, the growth with DU-145 prostate was 67.6%; with K-562 leukemia, 10.5%; in the experiment on MALME-3M melanoma, 27.6%; in the experiment on MDA-MB-231 breast, 25%; with RXF 393 renal, 31.4%; with SF-268 CNS, 20.5%. Besides, the growth in the experiment with SF-295 CNS is 79.7%; in the experiment on SF-539 CNS, 9.16% (active); in the experiment on UACC-257 melanoma it was 70.7%; with M14 melanoma it was 16.7%; with HCT-15 colon it was 13.6%; in the experiment with HT29 colon it was 13.1%. Besides, the growth in the experiment with SNB-75 CNS was 54.5%; in the experiment on SNB-19 CNS, 63%; in the experiment on U251 CNS, 23.2%; with PC-3 prostate it was 15.6%; in the experiment with SK-MEL-5 melanoma, 28.8%; with UACC-62 melanoma, 13.9%. The results for the growth in the experiment with LOX IMVI melanoma and in the experiment with SK-MEL-28 melanoma were 17.2% and 29.8%, respectively.

`O=C(NCCOCCOCCOCCNC(=O)c1cc2c(o1)C(=O)c1ccccc1C2=O)NC12CC3CC(CC(C3)C1)C2`: the growth was -96% (active) with DU-145 prostate; 7.09% (active) with K-562 leukemia; -94.5% (active) in the experiment on MALME-3M melanoma; 18.5% in the experiment with MDA-MB-231 breast; -52.9% (active) in the experiment on RXF 393 renal; -5.16% (active) in the experiment with SF-268 CNS. Further, the growth was -91.9% (active) with SF-295 CNS; -63.5% (active) in the experiment on SF-539 CNS; -77% (active) with UACC-257 melanoma; -40.2% (active) in the experiment on M14 melanoma; -74.7% (active) in the experiment on HCT-15 colon; 1.21% (active) with HT29 colon. Also, the growth is -99.6% (active) with SNB-75 CNS; -2.04% (active) with SNB-19 CNS; -22% (active) in the experiment on U251 CNS; 12.1% with PC-3 prostate; -97.7% (active) with SK-MEL-5 melanoma; -93.6% (active) with UACC-62 melanoma. Also, the figures for the growth in the experiment with LOX IMVI melanoma and in the experiment with SK-MEL-28 melanoma were -46.2% (active) and -40.8% (active), respectively.

`CCCCCCCC/C=C/CCCCCCCC1=NCC[N+]1(CCO)CCO`: the growth is 78.9% with DU-145 prostate; 32.7% with K-562 leukemia; 96.2% with MALME-3M melanoma; 56.6% in the experiment with MDA-MB-231 breast; 50.1% in the experiment on RXF 393 renal; 75.2% in the experiment with SF-268 CNS. Besides, the growth in the experiment with SF-295 CNS is 79.6%; in the experiment with SF-539 CNS, 90.3%; with UACC-257 melanoma it was 104%; in the experiment with M14 melanoma, 71.4%; in the experiment with HCT-15 colon it was 80.6%; in the experiment on HT29 colon, 13%. Further, the growth is 63.2% in the experiment with SNB-75 CNS; 73.7% with SNB-19 CNS; 36.1% with U251 CNS; 31.9% with PC-3 prostate; 77.9% in the experiment with SK-MEL-5 melanoma; 69.4% in the experiment on UACC-62 melanoma. The growth is 52% in the experiment with LOX IMVI melanoma and 96.3% with SK-MEL-28 melanoma.

For the compound `CCNCCNc1cc(-c2ccc(Cl)cc2)c(C#N)c2nc3ccccc3n12`, the growth was 26.4% in the experiment on DU-145 prostate; -48.1% (active) in the experiment on K-562 leukemia; -80.2% (active) in the experiment with MALME-3M melanoma; -57.4% (active) in the experiment on MDA-MB-231 breast; -82.9% (active) in the experiment on RXF 393 renal; -12.6% (active) with SF-268 CNS. The growth with SF-295 CNS is -77.6% (active); in the experiment on SF-539 CNS, -91.4% (active); in the experiment on UACC-257 melanoma, -79.4% (active); in the experiment on M14 melanoma it was -70.7% (active); with HCT-15 colon it was -78.5% (active); in the experiment with HT29 colon it was -32.2% (active). Also, the growth with SNB-75 CNS was -76.6% (active); with SNB-19 CNS, 36%; in the experiment on U251 CNS it was -53.2% (active); in the experiment on PC-3 prostate it was 27.2%; in the experiment on SK-MEL-5 melanoma, -99.4% (active); in the experiment with UACC-62 melanoma, -82.7% (active). For the same compound, the growth in the experiment on LOX IMVI melanoma was -77.4% (active); in the experiment with SK-MEL-28 melanoma, -90.2% (active).

Consider `N=C(N)c1ccc(-c2ccc(-c3ccc(Cl)c(Cl)c3)o2)nc1`, for which the growth in the experiment with DU-145 prostate was -18.5% (active); with K-562 leukemia, -1.03% (active); in the experiment with MALME-3M melanoma, 105%; in the experiment on MDA-MB-231 breast it was -47% (active); in the experiment on RXF 393 renal it was 86%; with SF-268 CNS, 98.5%. For the same compound, the growth in the experiment on SF-295 CNS was -70.1% (active); in the experiment on SF-539 CNS, 38.8%; in the experiment on UACC-257 melanoma it was 107%; in the experiment with M14 melanoma, -51.8% (active); with HCT-15 colon, 17.2%; in the experiment with HT29 colon, -39.8% (active). Also, the growth was 97.8% with SNB-75 CNS; 6.96% (active) in the experiment with SNB-19 CNS; -57.1% (active) with U251 CNS; 64.5% with PC-3 prostate; 92.4% with SK-MEL-5 melanoma; 103% in the experiment on UACC-62 melanoma. For the same compound, the growth with LOX IMVI melanoma is -74.7% (active); in the experiment with SK-MEL-28 melanoma, 99.6%.
